# Experimental data published in the supplement of paper PMC6897291.
# System: RIVA
# Test: growth inhibition by drug alone (1 - RLU/untreated control) (fraction); higher = stronger inhibition
# Settings: 10 nM; time (day): 4; 177Lu-lilotomab satetraxetan 0 ug/ml
# Procedure, shortened: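 RIVA or U-2932 cells, untreated or pretreated 18 h with a radiolabelled anti-CD37 antibody conjugate (~600 MBq/mg; 0.5 µg/ml RIVA, 1 µg/ml U-2932), were washed and seeded at 3,000 cells/well on plates pre-printed with the Selleck Cambridge Cancer Compound library. Doses were 10/100 nM (RIVA) or 10/1,000 nM (U-2932). RealTime-Glo luminescence was read daily from day 3 after 1 h at 37°C. Growth inhibition is 1 − RLU/mean of 48 untreated no-drug wells per plate.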
row,Compound,growth inhibition by drug alone
1,CNCc1ccc(-c2[nH]c3cc(F)cc4c3c2CCNC4=O)cc1,-0.0309
2,O=C(O)c1ccc(-c2c[nH]c3ncc(-c4ccccc4)cc23)cc1C1CCCC1,-0.122
3,CC(=O)c1c(C)c2cnc(Nc3ccc(N4CCNCC4)cn3)nc2n(C2CCCC2)c1=O,-0.0722
4,CCN(CC)CCCCNc1ncc2cc(-c3cc(OC)cc(OC)c3)c(NC(=O)NC(C)(C)C)nc2n1,-0.246
5,CCC(C)(C)C(=O)O[C@H]1C[C@@H](C)C=C2C=C[C@H](C)[C@H](CC[C@@H]3C[C@@H](O)CC(=O)O3)[C@H]21 [Simvastatin (Zocor)],-0.217
6,CC[C@H](Nc1ncnc2[nH]cnc12)c1nc2cccc(F)c2c(=O)n1-c1ccccc1,-0.203
7,CC(C=CC(=O)NO)=CC(C)C(=O)c1ccc(N(C)C)cc1 (stereo not drawn) [Trichostatin A (TSA)],-0.0626
8,COc1ccc2c3n(c(=NC(=O)c4cccnc4)nc2c1OC)CCN3,0.0605
9,NC(=O)c1ccc(-c2nc(-c3ccccn3)c(-c3ccc4c(c3)OCO4)[nH]2)cc1,0.132
10,CNC(=O)c1cc(Oc2ccc(NC(=O)Nc3ccc(Cl)c(C(F)(F)F)c3)c(F)c2)ccn1 [Regorafenib (BAY 73-4506)],0.118
11,Cc1cnc(Nc2ccc(OCCN3CCCC3)cc2)nc1Nc1cccc(S(=O)(=O)NC(C)(C)C)c1,-0.238
12,CCOc1ccc(Nc2nc(-c3c(C)nc4ccccn34)cs2)cc1,0.0644
13,CC(C)C[C@H](NC(=O)[C@H](Cc1ccccc1)NC(=O)c1cnccn1)B(O)O [Bortezomib (Velcade)],0.946
